DT40 TDP1 CPT – DT40-hTDP1 cell growth loss with CPT | Potency, µM (series often up to 46.2 µM), most hits filed as inhibitors | hit rate 12% among 420,000 | chicken DT40 Tdp1-/-;hTDP1 cells + 20 nM CPT, ATP luminescence, 48 h; note: nearly all actives have a fitted effect of over 55% in size
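Chicken DT40 Tdp1-/- cells complemented with human TDP1, 400 cells/well, exposed to compounds plus 20 nM camptothecin for at least 48 h at 37 C; viability read as ATP content by CellTiter-Glo luminescence.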
ClpP mod – qHTS Assay for Activators of ClpP; purified B. subtilis ClpP, FRET peptide cleavage, 20 min; hit rate 1.9% among 340,000; ATP-dependent Clp protease proteolytic subunit (Bacillus subtilis (strain 168)), P80244; Potency, µM (highest dose often 57.5 µM); active = well fitted falling curve with a large enough effect; inconclusive = small, poorly fitted or top-dose-only effect; inactive = no such curve, though single readings can be large or run the other way; note: the source files actives as falling curves though it sought activators and does not explain the sign; nearly all actives have a fitted effect of over 65% in size
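Buffer: 100 mM Tris/HCl pH8, 100 mM KCl, 0.05% low protease BSA, 2.5% glycerol, 0.01% Tween-20. ClpP 10 microg/mL final; 20 min RT; delta FRET normalized to ADEP and DMSO controls.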
TDP1 block – TDP1 (human) enzyme inhibition; hit rate 0.28% among 350,000; recombinant TDP1, AlphaScreen DNA substrate cleavage; Potency, µM (top dose mostly 130 µM), most hits filed as inhibitors; note: nearly all actives have a fitted effect of over 40% in size
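Here, a 5' biotin and 3' phosphotyrosine-FITC DNA oligonucleotide reports Tdp1 activity: intact substrate bridges AlphaScreen beads, while cleavage leaves a 3' phosphate and drops signal. All incubations at room temperature.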
TDP1 cell noCPT – qHTS for Inhibitors of human tyrosyl-DNA phosphodiesterase 1 (TDP1): qHTS in cells in absence of CPT. Potency, µM (titrated, usually from 46.2 µM), most hits filed as inhibitors. AID 686978, 2013. hit rate 15% among 420,000. DT40 Tdp1-/- hTDP1 cells, no CPT, ATP luminescence, 48 h; note: nearly all actives have a fitted effect of over 55% in size
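Compound effects on proliferation are scored in DT40 Tdp1-/-;hTDP1 cells in the absence of CPT. ATP levels (CellTiter-Glo luminescence) are recorded after a ≥48 hr, 37 °C incubation.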
Large screens that a line does not name were inactive. Shown are actives, neighbours in structure and some others; about 17% of the full set was active somewhere. Unless noted, calls come from the whole dose curve; as a rule, active = well fitted curve in the direction sought with a large enough effect; inconclusive = small, poorly fitted or top-dose-only effect, or another doubt; inactive = no such curve, though single readings can be large; an effect the other way counts as inactive or inconclusive.

Cc1ccc(-c2cn3ccc(C)cc3n2)cc1	DT40 TDP1 CPT inconclusive, TDP1 cell noCPT inconclusive
Cc1cc2c(cc1C)C(=O)C(Br)=C(N)C2=O	DT40 TDP1 CPT 25.9µM, TDP1 cell noCPT 16.4µM (no result: ClpP mod, TDP1 block)
COc1ccc(C2/C=C\CN(C(=O)c3ccc(C)cc3)[C@H](Cc3ccccc3)C(=O)N2Cc2ccc(F)cc2)cc1 (stereo partly specified)	DT40 TDP1 CPT 4.6µM, TDP1 cell noCPT 5.8µM
CCN1CCN(c2nc3c(c(=O)[nH]c(=O)n3C)n2CCSc2nc3ccccc3s2)CC1	DT40 TDP1 CPT inconclusive, TDP1 cell noCPT inconclusive
C=CCn1c(SCc2c(C)noc2C)nc2ccccc2c1=O	DT40 TDP1 CPT 0.56µM, TDP1 cell noCPT 0.79µM
Cc1ccc(CNC(=O)CN2C(=O)COc3ccc(S(=O)(=O)N4CCCCC4)cc32)o1	none
CC(=O)N(C)c1cccc(-c2ccc3nnc(C)n3n2)c1	none (no result: TDP1 block)
COc1ccccc1CNC(=O)c1ccc2nc(CCc3ccccc3)oc2c1	DT40 TDP1 CPT inconclusive, ClpP mod inconclusive
O=[N+]([O-])c1ccc(C[n+]2cccc3ccc4cccnc4c32)cc1	DT40 TDP1 CPT 1.84µM, TDP1 cell noCPT 1.64µM (no result: ClpP mod)
Cn1c(=N)n(CC(=O)c2ccccc2)c2ccccc21	DT40 TDP1 CPT inconclusive, TDP1 cell noCPT 18µM (no result: ClpP mod)
O=C(C1CCCCC1)N1CCC2CC1c1cc(-c3ccc4c(c3)OCO4)ccc12 (stereo unspecified)	DT40 TDP1 CPT 18µM, TDP1 cell noCPT 18µM (no result: TDP1 block)
Cc1ccc(-c2ccc(CN3C(CC(C)C)C(=O)N(Cc4cn(CC5CCCCC5)nn4)CCS3(=O)=O)cc2)cc1 (stereo unspecified)	DT40 TDP1 CPT 21µM, TDP1 cell noCPT 16µM (no result: TDP1 block)
O=C(O)c1cncc(C#CCC2CCCCC2)c1	none
CCC(NC(=O)c1cc(COc2c(F)cccc2F)on1)c1ccncc1 (stereo unspecified)	DT40 TDP1 CPT inconclusive, TDP1 cell noCPT inconclusive
CCn1c(SCc2ccccc2C)nc(=O)c2c(C(=O)OC)cc(C3CC3)nc21	DT40 TDP1 CPT 12µM, TDP1 cell noCPT 15µM
O=C(Cn1cc([N+](=O)[O-])nc1[N+](=O)[O-])N1CCN(c2ccccc2)CC1	DT40 TDP1 CPT 16µM, TDP1 cell noCPT inconclusive (no result: ClpP mod)
O=C(N[C@@H](Cc1ccccc1)C(=O)OCc1ccccc1)c1nc[nH]c1C(=O)N1CCN(c2ccccc2)CC1	DT40 TDP1 CPT inconclusive, TDP1 cell noCPT inconclusive
CC(C)C1C(=O)N(Cc2cn(CC3CCCCC3)nn2)CCS(=O)(=O)N1Cc1ccc(-c2ccncc2)cc1 (stereo unspecified)	TDP1 cell noCPT inconclusive (no result: TDP1 block)
O=C(Nc1c(C(=O)O)oc2ccccc12)c1ccc(C(F)(F)F)cc1	DT40 TDP1 CPT inconclusive, TDP1 cell noCPT inconclusive
COc1ccc(C2=NN(C(=O)c3ccco3)C(c3ccco3)C2)cc1OC (stereo unspecified)	DT40 TDP1 CPT 29µM, TDP1 cell noCPT 18µM (no result: ClpP mod)
Cc1cc(NC(=O)/C=C/C(=O)N(CC(=O)NC2CCCC2)c2cccc3ccccc23)no1	none
O=C1O[C@H]2[C@H](O)[C@@H]1OC(O)[C@H]2O (stereo partly specified)	none (no result: ClpP mod, TDP1 block)
O=C(NCC(c1cccs1)S(=O)(=O)c1cccs1)c1ccccc1F (stereo unspecified)	TDP1 cell noCPT inconclusive
COc1ccc(CCC(=O)Nc2cc(S(=O)(=O)N3CCCCC3)ccc2N(C)C)cc1	DT40 TDP1 CPT inconclusive, TDP1 cell noCPT inconclusive
Cn1cc(CN2CCc3ccccc3C2)c2ccccc21	DT40 TDP1 CPT 9.2µM, TDP1 cell noCPT inconclusive
CCc1nc2ccc(C(=O)N3CCN(C)CC3)cn2c1N(C)CCC(C)C	DT40 TDP1 CPT inconclusive, TDP1 cell noCPT inconclusive (no result: TDP1 block)
Cc1c(O)c(S(=O)c2ccccc2)c(=O)n(-c2ccccc2)c1-c1ccccc1 (stereo unspecified)	DT40 TDP1 CPT inconclusive
CCC(C)NC(=O)Cn1cnc2sc(C)c(S(=O)(=O)N3CCCCC3)c2c1=O (stereo unspecified)	none
C1=CCN(Cc2ccccc2)C1	none (no result: TDP1 block)
CNc1nc(NCc2cccc(OC)c2)c2sccc2n1	DT40 TDP1 CPT 7.31µM, TDP1 cell noCPT 10.3µM (no result: TDP1 block)
CN(C(=O)COC(=O)c1ccc2c(c1)OCCO2)C1CCCCC1	none
O=C(NCc1ccccc1Cl)NCc1noc2ccccc12	DT40 TDP1 CPT inconclusive, TDP1 cell noCPT 9.2µM
O=c1c2cc(NC(=S)NC3CC3)ccc2nc2n1CCCCC2	none
Cc1cc(C(=O)Nc2ccncc2)c(C)o1	DT40 TDP1 CPT inconclusive, TDP1 cell noCPT inconclusive (no result: TDP1 block)
Cc1cnc(C)c(Nc2nc(C(N)CCc3ccccc3)cs2)n1 (stereo unspecified)	DT40 TDP1 CPT 16µM, TDP1 cell noCPT 18µM (no result: TDP1 block)
Cn1c(=O)c(=O)n(C)c2cc(S(=O)(=O)NCc3ccc(Cl)cc3)ccc21	DT40 TDP1 CPT 16µM, TDP1 cell noCPT inconclusive
O=P(O)(O)OC(CO)CO	none (no result: ClpP mod)
Cc1cc(SCC(=O)NCC(c2cccs2)N2CCOCC2)c(C)cc1Br (stereo unspecified)	DT40 TDP1 CPT inconclusive, TDP1 cell noCPT 18µM (no result: TDP1 block)
O=C(CNC(=O)C12CC3CC(CC(C3)C1)C2)NC1=NCCS1	DT40 TDP1 CPT inconclusive, TDP1 cell noCPT inconclusive
CCOC1=C2[C@@H](CN(S(=O)(=O)c3ccc(C)cc3)[C@H]2c2ccccc2Cl)[C@H]2C(=O)NC(=O)[C@H]2C1	DT40 TDP1 CPT inconclusive, TDP1 cell noCPT inconclusive (no result: TDP1 block)
Cc1ccc2c(c1)cc(CN(Cc1ccc3c(c1)OCO3)C(=O)c1ccccc1)c1nnnn12	DT40 TDP1 CPT inconclusive, TDP1 cell noCPT 21µM
Cc1ccc(NC2=C(N3CCCCC3)C(=O)c3ccccc3C2=O)cc1	DT40 TDP1 CPT 2.6µM, TDP1 cell noCPT 2.3µM
CCCc1cc(=O)n2[nH]c(-c3ccccc3)cc2n1	ClpP mod 22µM, TDP1 cell noCPT inconclusive
O=C(Nc1ccc(-c2nc3cc(Cl)ccc3o2)cc1)c1cc2ccccc2o1	DT40 TDP1 CPT inconclusive, TDP1 cell noCPT inconclusive
O=C(c1ccco1)N1CCN(C(=O)c2ccc(-c3ccc(Cl)cc3)o2)CC1	DT40 TDP1 CPT 18µM, TDP1 cell noCPT inconclusive
CS(=O)(=O)N1N=C(c2ccc(Br)cc2)CC1c1cccs1 (stereo unspecified)	DT40 TDP1 CPT 21µM, TDP1 cell noCPT 26µM
CCC1CN(C(=O)N2CCC(C(=O)NCc3ccccc3C)CC2)c2ccccc2O1 (stereo unspecified)	DT40 TDP1 CPT 18µM, TDP1 cell noCPT 21µM
COc1ccc(Oc2ccc(NC(=O)c3ccccc3C)cc2)cc1	DT40 TDP1 CPT inconclusive, TDP1 cell noCPT 21µM (no result: ClpP mod)
